Assay results published in PubChem BioAssay (Tox21).
Results filed as inconclusive are left out. A call without a number means that no potency is given here. Some structures have more than one record in an assay (separate samples or runs), and their calls can disagree. Calls of active or inactive are those of the source. Calls come from the whole dose curve; as a rule, active = well fitted inhibition curve with a large enough effect in the repeat runs; inconclusive = weak or mixed curves; inactive = no such curve, though single readings can be large or run the other way.

Molecular target: Cytochrome P450 2D6 (Homo sapiens) (UniProt P10635)
Experiment: Cytochrome P450 Family 2 Subfamily D Member 6 (CYP2D6) small molecule antagonists: luciferase reporter qHTS assay (AID 1671196); note: nearly all actives have a fitted effect of over 50% in size
Conditions: P450-Glo CYP2D6 enzyme assay, luciferin luminescence, 1 h; series mostly up to 115 µM
Source text: U.S. Tox21 Program National Center for Advancing Translational Sciences [NCATS] U.S. Environmental Protection Agency [EPA] National Institutes of Environmental Health Sciences [NIEHS] National Toxicology Program [NTP] U.S. Food and Drug Administration [FDA] Tox21 Assay Overview: Cytochrome P450 (CYP) enzymes are membrane-bound hemeproteins that play a key role in metabolism of drugs and xenobiotics. Evaluation of the effect of chemicals on CYP isozymes is useful to minimize the adverse drug reactions and toxicities in drug development process. Tox21 chemicals were tested for their effect on CYP enzyme activities by using P450-Glo (TM) screening systems (Promega Corporation, Madison, WI). These systems provide a luminescent method containing proluciferin substrates and are converted to luciferin products by CYP isozymes. The luciferin products formed are detected with a luciferin detection reagent, and the amount of light produced is proportional to CYP activity. P450-Glo (TM) CYP2D6 screening system (Catalog. No. V9890) was used to detect the compounds that interfere in CYP2D6 activity.
Tox21 Assay Protocol Summary: Two ul of enzyme-substrate mix was dispensed into medium binding white/solid 1536-well plates (Greiner Bio-One North America Inc., Monroe, NC) using a BioRaptr Flying Reagent Dispenser (FRD, Beckman Coulter, Brea, CA). […] The assay plates were incubated at room temperature for 10 min. Then 2 ul of NADPH regeneration solution was added to each well of the assay plates using an FRD and incubated at room temperature for 1 h. The reaction was stopped by adding 4 ul of detection reagent using an FRD and after 20 min incubation at room temperature the luminescence signal was measured using a ViewLux plate reader (Perkin Elmer, Shelton, CT). Data were expressed as relative luminescence units.
Potency is the fitted concentration of half-maximal effect.

Sequence of Cytochrome P450 2D6 (Homo sapiens) (P10635 whole entry, looked up): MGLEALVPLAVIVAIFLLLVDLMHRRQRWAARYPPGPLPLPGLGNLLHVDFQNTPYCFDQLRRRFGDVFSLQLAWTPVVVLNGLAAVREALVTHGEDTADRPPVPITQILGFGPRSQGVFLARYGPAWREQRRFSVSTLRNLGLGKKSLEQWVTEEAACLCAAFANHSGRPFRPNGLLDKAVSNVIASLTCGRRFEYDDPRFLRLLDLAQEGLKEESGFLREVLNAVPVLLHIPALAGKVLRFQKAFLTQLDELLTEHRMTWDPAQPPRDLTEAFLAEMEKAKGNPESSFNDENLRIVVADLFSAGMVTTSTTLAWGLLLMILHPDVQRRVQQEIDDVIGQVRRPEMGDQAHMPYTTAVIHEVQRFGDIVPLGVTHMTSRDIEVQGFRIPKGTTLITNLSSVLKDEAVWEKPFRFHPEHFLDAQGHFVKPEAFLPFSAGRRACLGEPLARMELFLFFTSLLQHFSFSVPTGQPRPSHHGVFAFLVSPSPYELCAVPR

Structure (SMILES)	Potency	activity change, negative = inhibition
CC(C)OCC1CO1 (stereo not given)	inactive	–
CCCC(=O)O[C@]1(C(=O)COC(=O)CC)CC[C@H]2[C@@H]3CCC4=CC(=O)CC[C@]4(C)[C@H]3[C@@H](O)C[C@@]21C	–	-0.0142% [at 23.6 µM] (inactive)
Cc1c(C(=O)NN2CCCCC2)nn(-c2ccc(Cl)cc2Cl)c1-c1ccc(Cl)cc1	inactive	–
O=C(NCCCN1CCOCC1)c1ccc(Cl)cc1	2.45 µM (active)	–
CN(C(=O)C(Cl)Cl)c1ccc(OC(=O)c2ccco2)cc1	inactive	–
CC1(C)C(=O)N(Br)C(=O)N1Cl	inactive	–
C=CC(C)(C)CC(=O)OC	63.5 µM (active)	–
CN1Cc2cc(C(=O)N3CCC(C4CCNCC4)CC3)ccc2N[C@@H](CC(=O)O)C1=O	inactive	–
COc1cc2c(cc1OC)-c1cc(=Nc3c(C)cc(C)cc3C)n(C)c(=O)n1CC2	13.8 µM (active)	–
C=CC(=O)NCOCC(C)C	inactive	–
CCc1c2c(nc3ccc(OC(=O)N4CCC(N5CCCCC5)CC4)cc13)-c1cc3c(c(=O)n1C2)COC(=O)[C@]3(O)CC	inactive	–
CCC1(C)CC(=O)NC1=O (stereo not given)	inactive	–
CCCc1c(OCCCOc2ccc(OCC(=O)O)cc2)ccc(C(C)=O)c1O	inactive	–
CCCCCCCCCOC(C)=O	inactive	–
O=C(O)c1cccnc1C(=O)O	inactive	–
CC(CCc1ccc2c(c1)OCO2)NN (stereo not given)	30.9 µM (active)	–
CC#N	inactive	–
COc1ccc(CCC(=O)c2c(O)cc(O[C@@H]3O[C@H](CO)[C@@H](O)[C@H](O)[C@H]3O[C@@H]3O[C@@H](C)[C@H](O)[C@@H](O)[C@H]3O)cc2O)cc1O	inactive	–
C=CCCCCCCCCCCCCCCCC	–	0.602% [at 10.5 µM] (inactive)
c1ccc(COCc2ccccc2)cc1	inactive	–

Structure (SMILES)	Potency	activity change, negative = inhibition
CO[Si](C)(OC)OC	inactive	–
Cc1cnc(C)c(C)n1	inactive	–
Cc1cc(O)c(C(C)C)cc1Cl	63.3 µM (active) and inactive	–
O=C(CCCCCCC(=O)Nc1ccccc1)NO	5.49 µM (active)	–
CC(C)=CC=O	inactive	–
CCOC(=O)[C@@H](C)Oc1ccc(Oc2nc3ccc(Cl)cc3o2)cc1	31.7 µM (active)	–
NC(=O)Nc1ccc(Cl)cc1	inactive	–
OCC1CC=CCC1 (stereo not given)	inactive	–
CCCCN(CCCC)C(=S)SSC(=S)N(CCCC)CCCC	28 µM (active)	–
CC(C)CCCCCCOC(=O)CCCCC(=O)OCCCCCCC(C)C	inactive	–
CCn1nc(C)c2c1C(=O)NCC(c1ccc(O)cc1)=N2	inactive	–
CN(C)CCOC1=Cc2ccccc2Sc2ccc(Cl)cc21	4.36 µM (active)	–
CC(C)(O)c1ccccc1CC[C@@H](SCC1(CC(=O)O)CC1)c1cccc(/C=C/c2ccc3ccc(Cl)cc3n2)c1	inactive	–
CCC(C)(C)C1CCC(O)CC1 (stereo not given)	inactive	–
COC(=O)c1cc(Cl)ccc1NS(=O)(=O)C(F)(F)F	inactive	–
CCCCCCCCCCCCCCCCBr	–	-8.89% [at 23.6 µM] (inactive)
CC(COc1ccc(C(C)(C)C)cc1)OS(=O)OCCCl (stereo not given)	inactive	–
O=C(Nc1ccc([N+](=O)[O-])cc1)Nc1ccc([N+](=O)[O-])cc1	inactive	–
O=Cc1c(Cl)cccc1Cl	inactive	–
CCC(Cc1ccccc1)(C(=O)c1ccc(N2CCOCC2)cc1)N(C)C (stereo not given)	7.96 µM (active)	–
